ClpP mod = qHTS Assay for Activators of ClpP. Potency, µM (doses to about 57.5 µM), without a hit: top-dose activity change, negative = active. actives 1.9% (n = 340,000). purified B. subtilis ClpP, FRET peptide cleavage, 20 min; active = well fitted falling curve with a large enough effect; inconclusive = small, poorly fitted or top-dose-only effect; inactive = no such curve, though single readings can be large or run the other way; also: the source files actives as falling curves though it sought activators and does not explain the sign; nearly all actives have a fitted effect of over 65% in size
Target sequence (P80244 whole entry, looked up): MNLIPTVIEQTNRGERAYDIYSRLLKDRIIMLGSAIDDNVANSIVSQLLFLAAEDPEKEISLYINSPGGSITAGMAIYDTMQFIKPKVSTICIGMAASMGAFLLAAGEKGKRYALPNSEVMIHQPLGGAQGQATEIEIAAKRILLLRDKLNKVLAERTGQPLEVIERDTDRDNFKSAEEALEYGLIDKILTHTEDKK
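FRET quenching reversal measured ClpP activation: 10 microg/mL B. subtilis ClpP at pH 8 with the FRET-FV decapeptide, read at 430 nm after 320 nm excitation. The 20-min minus 0-min signal was scaled between DMSO/no-enzyme wells and ADEP (5.8 microM final).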
Sfp PPTase inh = blocks B. subtilis Sfp PPTase activity; Q9F4F7; actives 3.5% (n = 310,000); Biochemical Sfp PPTase activity, qHTS; Potency, µM, for inactives: largest response in the series, negative = inhibition, actives largely listed as inhibitors;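 also: the enzyme is Sfp with the accession as filed and its product quenches rhodamine fluorescence; 0% = enzyme reaction without inhibitor and -100% = no enzyme wells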
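Fluorescence-quenching assay: 15 nM Sfp-PPTase preincubated 15 min at room temperature with compound, then 5 uM rhodamine-CoA and 12.5 uM BHQ-2-labelled YbbR peptide added. Fluorescence (ex 525/em 598 nm) read at start and after 30 min; difference gives rate.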
Gal4-VP16 FLuc = inhibits Gal4-VP16 luciferase reporter, ROR gamma counter-screen; Drosophila S2 Gal4-VP16 UAS-luciferase, luminescence, 20 h; Potency, µM (doses to about 53.6 µM), inactives show at the highest dose activity, negative = inhibition, actives largely listed as inhibitors; actives 3.5% (n = 310,000);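 also: Gal4-VP16 expression switched on by copper sulfate through the metallothionein promoter; % is scaled to controls: 0 for no effect and ±100 for the full control effect; nearly all actives have a fitted effect of over 50% in size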
PINK1 expr mod = changes PINK1 expression; PINK1 immunofluorescence, high-content cytometry, 24 h; AID 624263; actives 0.2% (n = 410,000); Potency, µM (series often up to 76.6 µM), for the others: at the highest dose activation (PINK1 increase), actives largely listed as activators; active = well fitted activation curve with a large enough effect; inconclusive = small, poorly fitted or top-dose-only effect; cell line not stated here; also: % of control where 0% means no effect; nearly all actives have a fitted effect of over 65% in size
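Measures PINK1 amount and localization on or inside mitochondria by immunofluorescence. Stable cells get compounds at 5 concentrations for 24 hours before fixation and staining; CCCP controls included.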
Epigenetic derep = derepresses silenced GFP reporter in murine cells; murine LDR cells, GFP reporter derepression, 30 h; Potency, µM (series often up to 53.9 µM), for inactives: at the top dose GFP activation, actives largely listed as activators; actives 0.2% (n = 280,000); also: % of control where 0% means no effect; nearly all actives have a fitted effect of over 60% in size
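In this reporter-derepression format, murine cells bearing a silenced integrated CMV-GFP locus incubate with test compound (30 h, 37 C), then are washed and imaged; fluorescent objects of 20–120 um count as induced cells.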
RORgamma inh = ROR gamma (mouse) transcription inhibition; actives 5.4% (n = 310,000); Drosophila S2 Gal4-RORgamma UAS-luciferase reporter, 20 h; Potency, µM (titrated, usually from 53.6 µM), for inactives: at the highest dose activity change, negative = inhibition, most hits filed as inhibitors; also: % is scaled to controls: 0 for no effect and ±100 for the full control effect; nearly all actives have a fitted effect of over 60% in size
Target sequence (P51450 whole entry, looked up, the tested form may be a part): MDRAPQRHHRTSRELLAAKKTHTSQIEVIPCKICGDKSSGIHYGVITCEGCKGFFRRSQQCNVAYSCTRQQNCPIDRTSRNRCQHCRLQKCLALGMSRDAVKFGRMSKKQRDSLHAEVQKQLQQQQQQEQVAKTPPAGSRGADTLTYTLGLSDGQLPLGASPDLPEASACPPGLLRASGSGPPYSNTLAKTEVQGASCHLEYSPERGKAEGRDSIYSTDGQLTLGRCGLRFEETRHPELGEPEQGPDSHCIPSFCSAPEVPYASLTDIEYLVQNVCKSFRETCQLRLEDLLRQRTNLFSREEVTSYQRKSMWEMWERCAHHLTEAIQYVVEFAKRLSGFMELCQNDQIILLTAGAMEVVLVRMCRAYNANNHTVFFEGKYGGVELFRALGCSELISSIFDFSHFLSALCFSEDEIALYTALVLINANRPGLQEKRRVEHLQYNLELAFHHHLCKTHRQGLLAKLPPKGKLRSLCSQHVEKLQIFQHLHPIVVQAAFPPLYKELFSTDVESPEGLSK
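Compounds are pin-transferred onto Drosophila Schneider cells expressing a copper-inducible Gal4–ROR gamma transactivation domain fusion. After 1 hr, copper sulfate is added to 700 uM final; luciferase is read 20 hr later.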
An asterisk follows results filed as active; [ ] = dose if it differs, or a comment. Sampled rows, rich in hits. Any-hit rate of the full collection: about 8.1%. Unless noted, calls follow the shape of the dose curve; as a rule, active = well fitted curve in the direction sought with a large enough effect; inconclusive = small, poorly fitted or top-dose-only effect, or another doubt; inactive = no such curve, though single readings can be large; an effect the other way counts as inactive or inconclusive. Potency is read from the fitted curve at half-maximal effect.

`FC(F)(F)c1ccc(NC(=S)NC2CCCCC2)cc1` gave Sfp PPTase inh 11.5%, Gal4-VP16 FLuc inconclusive, PINK1 expr mod inconclusive, Epigenetic derep -0.4% and RORgamma inh 4.47µM*.
`Cc1cccn2cc(-c3ccc(F)cc3)cc12` gave Sfp PPTase inh inconclusive, Gal4-VP16 FLuc -2.6%, PINK1 expr mod -2.0%, Epigenetic derep 0.6% and RORgamma inh 11.9%.
For Cc1ccccc1N=Nc1ccc(O)c2ncccc12 the results were ClpP mod -4.2%, Sfp PPTase inh 3.4%, Gal4-VP16 FLuc 0.891µM*, PINK1 expr mod 6.0%, Epigenetic derep -1.8% and RORgamma inh 0.631µM*.
Screening CCOC(=O)c1ccccc1NC(=O)CN1CCCN(Cc2cccc(Cl)c2)S1(=O)=O returned ClpP mod inconclusive, PINK1 expr mod 0.2% and Epigenetic derep -0.2%.
Screening CCOc1ccc2[nH]c3c(N4CCC5(CC4)OCCO5)ncnc3c2c1 returned ClpP mod 31.6µM*, Sfp PPTase inh inconclusive, Gal4-VP16 FLuc 4.8%, PINK1 expr mod 5.1%, Epigenetic derep 1.6% and RORgamma inh -1.6%.
Screening COc1ccc(C(=O)Oc2c(OC)cc(C(=S)N3CCOCC3)cc2OC)cc1OC returned ClpP mod -4.7%, Sfp PPTase inh 39.8µM*, Gal4-VP16 FLuc 0.7%, PINK1 expr mod -1.9% and RORgamma inh 23.2%.
`O=C1COc2cc(O)ccc21` gave PINK1 expr mod 5.0%.
Screening COC(=O)c1sc(-c2ccccc2)cc1NC(=O)Nc1ccc(F)cc1 returned ClpP mod 31.6µM*, PINK1 expr mod 0.7% and Epigenetic derep 0.0%.
Cc1cnc(-n2ncc(C(=O)NCCN3CCOCC3)c2C2CC2)nc1-c1cccs1 was read as PINK1 expr mod 1.3%.
Screening O=C(O)CCCN1C(=O)/C(=C/c2ccc(-c3nc4ccccc4s3)o2)SC1=S returned ClpP mod -0.8%, Sfp PPTase inh 39.8µM*, Gal4-VP16 FLuc 2.9%[0.365 µM], PINK1 expr mod 2.0%, Epigenetic derep -2.2% and RORgamma inh -32.7%.
Screening O=C(Cc1ccc([N+](=O)[O-])cc1)NCc1ccccc1Cl returned ClpP mod 11.2µM*, Sfp PPTase inh 13.3%, Gal4-VP16 FLuc -3.4%, PINK1 expr mod -0.4%, Epigenetic derep -0.9% and RORgamma inh 19.7%.
For O=C(CN1C(=O)C2CCCCN2c2ccc(C(=O)N3CCCC3)cc21)NCc1ccccc1 (stereo unspecified) the results were ClpP mod -12.5%, PINK1 expr mod -0.9% and Epigenetic derep -0.6%.
O=C1NN(c2ccc(Cl)cc2)C(=O)/C1=C\c1ccc(-c2cccc(C(=O)O)c2)o1 was read as Sfp PPTase inh -2.7%, Gal4-VP16 FLuc 2.8%, PINK1 expr mod -0.4%, Epigenetic derep 10.7% and RORgamma inh 25.4%.
`COc1ccccc1-c1coc2c(CN3CCN(C)CC3)c(O)ccc2c1=O` gave ClpP mod 7.94µM*, Sfp PPTase inh -5.9%, Gal4-VP16 FLuc 0.9%, PINK1 expr mod -2.2%, Epigenetic derep 0.9% and RORgamma inh -26.7%.
Screening Cc1ccc(Cn2cccc(NC(=O)NCc3ccccc3)c2=O)cc1 returned ClpP mod 31.6µM*, Sfp PPTase inh 17.5%, Gal4-VP16 FLuc 0.2%, PINK1 expr mod 3.0%[38.3 µM], Epigenetic derep 0.0% and RORgamma inh 5.4%.
Screening N#CC1=C2SCN(c3ccccc3)CN2C(=O)CC1c1ccccc1Cl (stereo unspecified) returned ClpP mod -21.3%, Sfp PPTase inh 1µM*, Gal4-VP16 FLuc inconclusive, PINK1 expr mod 0.0%, Epigenetic derep -1.7% and RORgamma inh inconclusive.
O=C(N/N=C/c1cc([N+](=O)[O-])ccc1O)c1ccc2c(c1)OCCO2 was read as ClpP mod 0.4%, Sfp PPTase inh -5.4%, Gal4-VP16 FLuc 1.41µM*, PINK1 expr mod 5.6%, Epigenetic derep 0.0% and RORgamma inh 0.631µM*.
`Nc1sc2c(c1C(=O)c1ccc(Cl)cc1)CCCC2` gave Sfp PPTase inh 9.7%, Gal4-VP16 FLuc -0.2% and RORgamma inh 19.4%.
Screening CC(/C=N/NC(=O)Cn1cnc2c1c(=O)n(C)c(=O)n2C)=C\c1ccco1 returned ClpP mod 0.7%, Sfp PPTase inh 39.8µM*, Gal4-VP16 FLuc -1.4%, PINK1 expr mod -0.3%, Epigenetic derep -0.3% and RORgamma inh -1.5%.
`Brc1ccc(/C=N/Nc2nc3ccccc3o2)cc1` gave ClpP mod 8.5%, Sfp PPTase inh -2.0%, Gal4-VP16 FLuc inconclusive, PINK1 expr mod 1.3% and RORgamma inh 8.91µM*.
`Cc1ccc(Nc2nnc(-c3ccc(C)c(S(=O)(=O)N4CCN(C)CC4)c3)c3ccccc23)c(C)c1` gave ClpP mod 0.8%, PINK1 expr mod 1.2% and Epigenetic derep 3.0%.
For CCn1c(-c2nn(C)c(C)c2Cl)n[nH]c1=S the results were ClpP mod 0.0%, Sfp PPTase inh -3.4%, Gal4-VP16 FLuc inconclusive, PINK1 expr mod -3.0%, Epigenetic derep 4.7% and RORgamma inh inconclusive.
CCOc1ccc2oc(C(=O)OCC(=O)N3CCCC(C)C3)c(C)c2c1 (stereo unspecified) was read as ClpP mod 28.2µM* and PINK1 expr mod 0.6%.
For O=C(C[n+]1ccccc1Br)c1ccc2c(c1)CCCC2 the results were ClpP mod -11.7% and PINK1 expr mod -0.6%.
For CCC(C)c1ccccc1NC(=O)C(C)N(C)Cc1cccc(OC)c1 (stereo unspecified) the results were Sfp PPTase inh 50.1µM*, Gal4-VP16 FLuc -15.1%, PINK1 expr mod 20.2%, Epigenetic derep 5.7% and RORgamma inh 10.5%.
`Nc1c2c(nc3ccc(Br)cc13)N(C1CCCCC1)CC2` gave Sfp PPTase inh -28.1%, Gal4-VP16 FLuc -5.4%, Epigenetic derep -5.5% and RORgamma inh -7.9%.
Screening COc1ccc(-c2cc(C(F)(F)F)nc(SCC(=O)NCc3ccc(OC)c(OC)c3)n2)cc1 returned ClpP mod -8.0%, PINK1 expr mod 2.7% and Epigenetic derep -1.0%.
For Cc1c(-c2nnc(SCC(=O)Nc3ccccc3F)o2)nnn1-c1ccc(F)cc1 the results were ClpP mod -6.7%, PINK1 expr mod 2.5% and Epigenetic derep -0.6%.
Screening CSC(=NC#N)N1CCN(c2ccccc2)CC1 returned ClpP mod -0.4%, Sfp PPTase inh 2.2%, Gal4-VP16 FLuc inconclusive, PINK1 expr mod 5.8%[38.3 µM], Epigenetic derep -1.1% and RORgamma inh -31.9%.

Source: PubChem BioAssay (National Center for Advancing Translational Sciences (NCATS))
